# Measured values reported in PubChem BioAssay (NCATS).
# Inconclusive results are not listed. Calls of active or inactive are those of the source. Calls follow the shape of the dose curve; as a rule, active = well fitted inhibition curve with a large enough effect; inconclusive = small, poorly fitted or top-dose-only effect; inactive = flat fitted curve, though single readings scatter.
# Target: Calcium and integrin-binding protein 1 (Homo sapiens) (UniProt Q99828)
# Experiment: Primary qHTS for Identification of Calcium Integrin Binding Protein 1 (CIB1) Competitor (AID 1508620); also: top concentration of the series differs between compounds
# Conditions: CIB1-GST / FITC-alphaIIb peptide fluorescence polarization; series mostly up to 114 µM; activity change, negative = inhibition: at the top concentration
# Outline: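 Fluorescence polarization competition: GST-tagged CIB1 (1 uM final) preincubated with compound 15 min at room temperature, then FITC-labelled alphaIIb peptide (100 nM final) added. After 15 min at room temperature, polarization read at Ex 480/Em 540.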
# % is scaled to controls: 0 for no effect and ±100 for the full control effect.
# Calcium and integrin-binding protein 1 (Homo sapiens), sequence (Q99828 whole entry, looked up): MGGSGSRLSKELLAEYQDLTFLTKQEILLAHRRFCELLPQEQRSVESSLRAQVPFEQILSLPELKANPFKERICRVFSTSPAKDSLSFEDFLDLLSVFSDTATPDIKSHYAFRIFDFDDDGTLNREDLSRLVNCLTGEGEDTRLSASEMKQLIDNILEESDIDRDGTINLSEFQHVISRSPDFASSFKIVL
Compound,"activity change, negative = inhibition",Potency
CC(=O)Nc1sc2c(c1-c1ccc(-c3nn[nH]n3)cc1)CCNC2,15.7% (inactive),–
CCOC(=O)C1CCN(c2ncc(-c3ccc4c(c3)OCCCO4)s2)CC1,2.57% (inactive),–
O=S(=O)(NC1CCC(NS(=O)(=O)c2c(F)cccc2F)CC1)c1ccc2c(c1)OCCO2 (stereo not given),1.37% (inactive),–
Nc1ccc(S(=O)(=O)N2CCN(S(=O)(=O)c3ccc4c(c3)OCCO4)CC2)cc1,5.39% (inactive),–
CCC(=O)C1CCCN(C(=O)CC(c2ccc3c(c2)OCO3)c2c(O)cc(OC)cc2OC)C1 (stereo not given),-4.91% [at 228 µM] (inactive),–
CCOC(=O)/C=C/c1cc(F)c(S(=O)(=O)N2CCN(S(=O)(=O)c3ccc4c(c3)OCCO4)CC2)cc1F,4.97% (inactive),–
Cc1cc(NC(=O)Nc2nnc(-c3cccnc3)s2)ccc1Cl,–,inactive
N#Cc1ccc(NC(=O)Nc2nnc(-c3ccncc3)s2)c(Cl)c1,7.97% (inactive),–
Cc1c(P(=S)(c2ccccc2)c2ccccc2)c2ccccc2n1C(=O)NCc1ccccc1,3.86% (inactive),–
Cc1cc2c(s1)c1cnn(Cc3c(F)cc(F)cc3F)c(=O)c1n2C,2.74% (inactive),–
Cc1cc(C)nc(NC(=S)N2CCN(c3ccc4ccccc4n3)CC2)c1,-3.3% (inactive),–
COc1ccc(-c2ccc3ncnc(NCc4cccs4)c3c2)cc1,-0.374% (inactive),–
Cc1ccccc1C(=O)N1CCc2cc(-c3ccnc(NC(=O)Cc4ccccc4)n3)ccc21,4.64% (inactive),–
O=S(=O)(c1cccc(Br)c1)N1CCN(S(=O)(=O)c2ccc3c(c2)OCCO3)CC1,0.419% (inactive),–
CC(C)c1ccccc1-c1ncc(F)c(NCc2ccc(-c3cccnc3)s2)n1,-0.0334% (inactive),–
Cc1ccc(OCCn2c(CCNC(=O)C3CCCCC3)nc3ccccc32)cc1,–,inactive
COc1cccc(C2c3c(ncn(CCCN4CCOCC4)c3=N)Oc3ccc4ccccc4c32)c1 (stereo not given),-2.17% (inactive),–
O=C1CCCC2=C1C(c1[nH]ncc1Cl)NC(=S)N2 (stereo not given),-4.97% (inactive),–
Nc1ccc2c(c1)S(=O)(=O)NC2=O,-7.25% (inactive),–
COc1cc(O)c(C(CC(=O)N2CC(C)CC(C)C2)c2ccc(O)cc2)c(OC)c1 (stereo not given),4.16% [at 228 µM] (inactive),–

Compound,"activity change, negative = inhibition",Potency
O=C(Nc1ccc(Cl)c(C(F)(F)F)c1)Nc1nnc(-c2ccncc2)s1,–,inactive
COC(=O)c1ccc2nc(NC3=NC(c4[nH]ncc4Cl)C4=C(CCCC4=O)N3)oc2c1 (stereo not given),0.757% (inactive),–
O=C1NC(=O)/C(=C/c2ccco2)N1,-2.71% (inactive),–
C[C@@H](NC(c1ccc(F)cc1)c1ccc2cccnc2c1O)c1ccccc1 (stereo not given in full),–,inactive
O=C(NC1CCCc2c1cnn2-c1ccc(F)cc1F)c1ccc(C(=O)c2ccccc2)cc1 (stereo not given),3.03% (inactive),–
O=C(OC/C=C/CSc1nnc(-c2cccc3ccccc23)o1)c1ccc(F)cc1,-1.61% (inactive),–
O=C(CCC#CCSc1nnc(-c2cccc3ccccc23)o1)c1ccccc1,3.05% (inactive),–
CCOC(=O)C1CCN(C(=O)C(C)(C)NC(=O)Nc2cccc(OC)c2)CC1,-6.79% (inactive),–
CS(=O)(=O)c1ccc(-c2csc(N3CCC(C(N)=O)CC3)n2)cc1,6.89% (inactive),–
CCN(Cc1cccs1)c1ncnc2ccc(-c3ccc4c(c3)OCO4)cc12,–,inactive
COc1ccc(-c2nc3ccccc3c(=O)n2Cc2ccc(CNC(=O)CO)cc2)cc1COc1ccc(NC(C)=O)cc1,-8.89% (inactive),–
Cc1ccc2c(c1)/C(=C\c1cc(Cl)c(O)c(Cl)c1)C(=O)N2,-13.1% (inactive),–
Cc1ccnc(NC(=S)N2CCN(c3ccc(N)cc3)CC2)c1,-9.23% (inactive),–
COc1cccc(C2c3c(ncn(-c4ccccc4C(C)(C)C)c3=N)Oc3ccc4ccccc4c32)c1 (stereo not given),7.01% (inactive),–
COc1ccc(Cn2ncc3c4sc(C)cc4n(C)c3c2=O)cc1F,-0.808% (inactive),–
CC(C)(C)OC(=O)NCc1nnc(C(C(=O)OCc2ccccc2)c2ccccc2)s1 (stereo not given),-3.79% (inactive),–
COC(=O)c1c(NC(=O)COC(=O)c2ccc(Cl)cc2[N+](=O)[O-])sc2c1CCCCC2,-0.0089% (inactive),–
O=C1CCCC2=C1C(c1[nH]ncc1Cl)N=C(Nc1nc3cc([S+](=O)([O-])N4CCCC4)ccc3o1)N2 (stereo not given),4.75% (inactive),–
Cc1cc(C)n2ncc(C(=O)NCc3ccccc3)c2n1,1.05% (inactive),–
Cc1cc(NS(=O)(=O)c2ccc(NC(=O)Cc3ccc4ccccc4c3)cc2)no1,-13.9% (inactive),–
